From PubChem BioAssay
Pf apPOL inh: Pf-apPOL inhibitors, biochemical, fluorescence | Plasmodium falciparum apicoplast DNA polymerase (apPOL) | Recombinant Pf-apPOL, molecular beacon fluorescence, 1.5 h | inhibition, % at 10 µM | actives 0.25% (n = 210,000) | AID 1794808, 2022
mHTT-CaM PPI inh: mutant huntingtin-calmodulin interaction inhibitors – biochemical, AlphaScreen, primary screen; P42858; AlphaScreen His-mHTT/GST-CaM binding, luminescence; inhibition, % at 15 µM; actives 3.6% (n = 190,000); AID 1671202, 2021;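 note: 0% = both proteins with DMSO and 100% = one protein alone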
* hit, by the source's call; . = not tested or not shown. The entries come from a sample that favours hits as a whole. Cut-off read from the data, not from the text of the source: active = inhibition above about 50%; inactive = the rest.

SMILES	Pf apPOL inh	mHTT-CaM PPI inh
CCS(=O)(=O)CCSc1nc(C)cc(C)n1	51.3*	17.0
COc1ccc(NC(=O)N2CCN(c3nc4ccncc4n(CC(C)C)c3=O)CC2)cc1	-7.1	-2.9
CCCCC(=O)NC(/C=C/c1ccccc1)c1cc([N+](=O)[O-])c2cccnc2c1O (configuration not stated)	-3.2	14.0
Cc1ccc(NC(=O)CC2Sc3ccc(C(F)(F)F)cc3NC2=O)cc1 (configuration not stated)	-2.1	-1.0
CCc1nnc(NC(=O)c2c(OC)cccc2OC)s1	2.6	1.4
Cc1cccc(N2CCN(C(=O)c3c(C)sc4ccn(C)c(=O)c34)CC2)c1	2.0	36.5
Cn1nc(C(=O)NCc2ccc(F)cc2)c2c1CCN(C(=O)c1ccccc1Cl)C2	-6.7	55.1*
COc1ccc(C=CC(=O)Oc2cc(C)[nH]c(=O)c2[N+](=O)[O-])cc1OC	6.2	90.9*
S=C(NCc1ccc2[nH]c3c(c2c1)CCCC3)NC1CCCCC1	-3.0	39.8
COc1cccc(-c2nc(C3CCN(C(=O)c4ccc(Cl)cc4)CC3)no2)c1	0.9	62.5*
O=C(NNC(=S)NC1CCCCC1)c1ccncc1	-13.7	.
O=C(COc1cccc2c1CCN(Cc1ccc(Cl)cc1)C2=O)NCc1ccco1	-10.8	69.8*
O=C(NCC1CCN(c2cc(-c3ccccn3)[nH]n2)CC1)c1ccc2c(c1)OCO2	2.4	36.5
CC(C)C1C(=O)N(Cc2cn(Cc3ccco3)nn2)CCS(=O)(=O)N1Cc1ccc(-c2ccc(F)nc2)cc1 (configuration not stated)	-7.3	60.0*
COc1ccccc1NC(=O)CCC(=O)Nc1ccccc1OC	0.2	-2.8
O=C(OCCSCc1cc([N+](=O)[O-])cc2c1OCOC2)c1cc(Cl)cc(Cl)c1	-7.3	.
c1cc2c(cc1CNc1ccc3c(c1)CCC3)OCO2	-3.1	72.1*
COc1cccc(NS(=O)(=O)c2ccc3[nH]c4c(c3c2)CCCCC4)c1	-1.2	98.0*
COc1cc(C2C(C#N)=C(N)Oc3c2c(C)nn3-c2cccc(Cl)c2)cc(OC)c1O (configuration not stated)	-2.3	64.0*
O=c1c2c3c(sc2nc2c4ccccc4c(NCC4CCCO4)nn12)CCCC3 (configuration not stated)	-0.2	65.1*
O=C1NC2(Nc3sc4c(c31)CCCC4)C(=O)Nc1ccccc12 (configuration not stated)	18.4	23.0
O=[N+]([O-])C(/C=C(\Cl)[N+](=O)[O-])=C(Nc1ccccc1)Nc1ccccc1	-1.8	63.0*
O=C(/C=C/c1ccc2c(c1)OCO2)Nc1c2c(nn1-c1ccc(F)cc1)CSC2	-2.8	23.0
COc1ccc(NS(=O)(=O)c2ccc(OC)c3ncccc23)cc1	-2.8	3.0
O=[N+]([O-])c1ccc(C2SCCN2S(=O)(=O)c2ccc(I)cc2)cc1 (configuration not stated)	1.5	5.0
SMILES	Pf apPOL inh	mHTT-CaM PPI inh
N#CC1=C(N)n2c(s/c(=C\c3ccc([N+](=O)[O-])cc3)c2=O)=C(C#N)C1c1ccc([N+](=O)[O-])cc1 (configuration not stated)	-6.3	14.0
CCC(C)NC(=O)CC1CCN(S(=O)(=O)c2c(C)noc2C)CC1 (configuration not stated)	1.8	-12.9
CCN(CC)CC(=O)N1c2ccccc2Sc2ccc(Cl)cc21	-3.7	16.0
COC(=O)c1nonc1N	.	-1.1
O=C(C(c1ccccc1)c1ccccc1)N1CCN(Cc2ccccc2)CC1	-2.0	12.2
CCCCOc1ccc(-c2nc(C=Nc3ccc(I)cc3C)c(O)o2)cc1	0.5	1.0
CCCCCCN1C[C@@H](O)[C@H](n2cc(C3CC3)nn2)C[C@@H]1c1ccccc1	-2.5	29.7
O=C(c1ccc(Cl)cc1)N1N=C(c2ccc([N+](=O)[O-])cc2)CC1(O)C(F)(F)F (configuration not stated)	-1.4	51.0*
Cc1ccc(-c2csc(=Nc3ccccc3)n2CCCO)cc1	-3.2	53.0*
CC(C)C1C(=O)N(Cc2cn(Cc3ccco3)nn2)CCS(=O)(=O)N1Cc1ccc(-c2ccccc2)cc1 (configuration not stated)	-1.4	72.9*
CCOc1ccc(NC(=O)CN(C)S(=O)(=O)c2ccc3[nH]c4c(c3c2)CCCC4)cc1	-1.9	44.5
Cc1onc(-c2ccccc2Cl)c1C(=O)NCc1nc(-c2ccc(C(F)(F)F)cc2)no1	-2.0	.
COc1ccc(C(=O)N2CCc3cn(C)c4cccc(c34)C2)cc1	-1.5	55.1*
O=C1C[C@@H]2c3c(cccc3CN1Cc1ccccc1Cl)C[C@@H](O)[C@H]2O	-5.5	-0.2
O[C@H]1CN(CC2CCCCC2)[C@@H](c2ccc(Cl)cc2)C[C@@H]1n1cc(-c2ccc(F)cc2)nn1	2.3	15.9
COc1ccc(C=C2Oc3c(ccc(OC)c3C)C2=O)c(OC)c1	0.1	1.1
CN(CC(=O)N1N=C(c2ccc(F)cc2)CC1c1ccc(F)cc1)C(=O)C1CC1 (configuration not stated)	-0.6	21.9
COc1ccc([C@H]2C[C@@H](n3cc(-c4ccc(F)cc4)nn3)[C@H](O)CN2CC2CCCCC2)cc1	-2.8	-7.1
